Screening data from PubChem.
An excerpt weighted towards active compounds, which were near 10% of everything screened.
HPGD inh: blocks human HPGD enzyme activity. purified HPGD, NADH fluorescence kinetic, PGE2 substrate. Potency, µM, for the others: at the highest dose activity change, negative = inhibition, actives largely listed as inhibitors. P15428. 150,000 tested, 4.3% active. AID 894; active = well fitted inhibition curve with a large enough effect, not every such curve was filed as active; inconclusive = small, poorly fitted or top-dose-only effect, or another doubt; inactive = no such curve, though single readings can be large or run the other way; note: potency is the fitted concentration of half-maximal effect
Target sequence (P15428 whole entry, looked up): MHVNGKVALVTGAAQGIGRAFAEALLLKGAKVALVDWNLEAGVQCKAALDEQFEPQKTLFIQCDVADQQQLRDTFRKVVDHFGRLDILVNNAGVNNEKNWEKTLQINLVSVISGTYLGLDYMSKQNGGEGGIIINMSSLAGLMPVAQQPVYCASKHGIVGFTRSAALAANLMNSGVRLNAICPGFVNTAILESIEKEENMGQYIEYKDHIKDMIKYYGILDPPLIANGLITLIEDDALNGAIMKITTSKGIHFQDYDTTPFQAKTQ
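20 nM HPGD preincubated 15 min at room temperature with compound in 50 mM Tris-HCl pH 8, 0.01% Tween 20. Started with 1 mM NAD+ and 30 uM prostaglandin E2; NADH fluorescence (360/450 nm) read 5 times over 30-s intervals, last minus first.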
GLA inh pH 4.5: alpha-galactosidase A (human) inhibition, pH 4.5. activity change, negative = inhibition, % at 105 µM. purified enzyme, 4-MU-alpha-Gal fluorescence, pH 4.5. 230,000 tested, under 10 active. P06280;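 note: 0% = full activity with enzyme and -100% = basal without enzyme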
aGal spleen mod: inhibits or activates alpha-galactosidase in human spleen homogenate; P06280; human spleen homogenate, 4MU-alpha-Gal fluorescence, 40 min; Potency, µM (titrated, usually from 80 µM), for inactives: at the highest dose activity change, negative = inhibition, hits mostly inhibitors; 240,000 tested, 0.008% active; AID 2107;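 note: potency is the fitted concentration of half-maximal effect; 0% = enzyme with vehicle and -100% = no enzyme basal signal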
Target sequence (P06280 32-429 limits assumed): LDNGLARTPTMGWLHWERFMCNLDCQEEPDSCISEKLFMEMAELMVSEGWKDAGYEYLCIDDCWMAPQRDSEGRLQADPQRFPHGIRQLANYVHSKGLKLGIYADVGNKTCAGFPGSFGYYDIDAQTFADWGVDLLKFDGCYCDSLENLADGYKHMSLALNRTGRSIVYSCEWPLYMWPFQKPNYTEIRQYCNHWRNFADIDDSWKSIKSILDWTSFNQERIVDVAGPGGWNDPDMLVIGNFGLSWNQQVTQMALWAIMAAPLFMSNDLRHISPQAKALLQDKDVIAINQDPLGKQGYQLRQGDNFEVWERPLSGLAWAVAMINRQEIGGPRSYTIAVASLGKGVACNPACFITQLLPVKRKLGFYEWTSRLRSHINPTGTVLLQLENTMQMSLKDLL
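Inhibition or activation of alpha-galactosidase in human spleen homogenate is scored by 4-MU fluorescence after 40 min at 37C, pH 5.0, with 1 mM substrate. AC50s come from concentration-response fitted to the Hill equation.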
PNC assembly inh: inhibitors of perinucleolar compartment assembly; PC3M PTB-GFP, PNC prevalence imaging, 16 h; active compounds read low; activity change (PNC), negative = inhibition, % at 10 µM; 140,000 tested, 3.1% active; AID 2417;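 active = readout at or below -70, meaning at least 70% loss of cells showing the perinucleolar compartment, a nuclear body marking cancer cells; inconclusive = readout between -30 and a set limit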;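 note: plate controls were DMSO wells for no effect and camptothecin positive control wells for full effect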
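Compounds are pinned in duplicate onto adhered PC3M cells stably expressing GFP-tagged PTB and incubated 16 h at 37 C. Cells are then fixed, nuclei stained with Hoechst, and PNC-positive cells counted.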
ALOX12 inhib: inhibitors of human 12-lipoxygenase (ALOX12); AID 1452; Potency, µM (doses to about 57.1 µM), inactives show top-dose activity change, negative = inhibition, usual class: inhibitors; 150,000 tested, 0.12% active; P18054; purified 12-hLO, xylenol orange hydroperoxide absorbance; note: potency is the fitted concentration of half-maximal effect; nearly all actives have a fitted effect of over 55% in size
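150 nM 12hLO, 25 mM Hepes pH 7.0 + 0.01% Triton X-100; cpd preinc 15 min RT; 40 uM arachidonic acid, 30 min RT; Fe-XO 30 min; A573/A405 ratio as read-out.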
ALDH1A1 block: inhibitors of human aldehyde dehydrogenase 1A1 | Purified ALDH1A1, NADH fluorescence, propionaldehyde substrate | Potency, µM (series often up to 75.3 µM), without a hit: at the top dose activity, negative = inhibition, most hits filed as inhibitors | 220,000 tested, 7.3% active; active = well fitted inhibition curve with a large enough effect, not every such curve was filed as active; inconclusive = small, poorly fitted or top-dose-only effect, or another doubt; inactive = no such curve, though single readings can be large or run the other way;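 note: potency is the fitted concentration of half-maximal effect; plate controls were no enzyme wells and a reference inhibitor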
* = called active by the depositor; ? = inconclusive; . = no result shown; [ ] = remark or other dose. Unless noted, calls come from the whole dose curve; as a rule, active = well fitted curve in the direction sought with a large enough effect; inconclusive = small, poorly fitted or top-dose-only effect, or another doubt; inactive = no such curve, though single readings can be large; an effect the other way counts as inactive or inconclusive. Unless noted, % is set by controls: 0 for no effect and ±100 for the full control effect.

SMILES	HPGD inh	GLA inh pH 4.5	aGal spleen mod	PNC assembly inh	ALOX12 inhib	ALDH1A1 block
CCOC(=O)NC(=O)/C(C#N)=C/c1ccc(N(C)C)cc1	.	-6	-2%	.	.	13µM*
COc1ccc(NC(=O)CSc2ccc(-c3ccccn3)nn2)cc1OC	-14%	-7	-5%	17	-2%	14µM*
COC(=O)c1c(NC(=O)C2SC(=NC3CCCCC3)C(C(N)=O)=C2N)sc2c1CCCC2 (stereo not drawn)	-19%	-20	6%	?	-3%	0%
COc1ccccc1OCCCCOc1ccccc1C(C)=O	-8%	-8	0%	-10	-1%	7%
c1cn(-c2cc(-c3ccc4c(c3)OCO4)ncn2)cn1	.	.	11%	.	.	?
Cc1c(Br)c([N+](=O)[O-])nn1CC(=O)Nc1ccc(Cc2ccncc2)cc1	-18%	12	-4%	-93*	0%	?
Cc1ccc(-n2nnnc2SCC(=O)c2cc(C)n(-c3cc(C)on3)c2C)c(C)c1	-18%	-1	13%	?	-27%	2.2µM*
NS(=O)(=O)c1ccc(F)c(C(=O)O)c1	.	-12	2%	.	.	8%
CCn1cc(C(=O)NCc2ccccc2OC)c(=O)c2cc(S(=O)(=O)N(C)C)ccc21	-20%	-3	5%	20	-2%	3.2µM*
O=C(CSc1nc2ccccc2[nH]1)N1CCN(c2ccc(F)cc2)CC1	-11%	2	-2%	33	-1%	25µM*
Cc1cccc(N(C)C(=O)CCS(=O)(=O)c2cccc3nonc23)c1	-8%	-1	9%	26	0%	?
N#CC1=C(N)SC(N)=C(C#N)C1C1CC=CCC1 (stereo not drawn)	-17%	3	0%	-22	-4%	?
Cc1cc(NC(=O)c2ccccc2)ncc1NC(=O)c1ccco1	?	-7	1%	20	-1%	11µM*
CCC1=C(OC(=O)N(CC)CC)N2C(=O)OC(=NCCOC)[C@]2(C)[C@H]2C1=CC[C@H]1C(=O)N(CC(=O)OC)C(=O)[C@H]12	-15%	0	9%	.	3%	28µM*
COCCNC(=O)c1ccc(N(C)S(=O)(=O)c2ccc(OC)c(OC)c2)cc1	6.3µM*	1	-11%	162	-1%	-13%
Cc1nc2ccccn2c1C(=O)N/N=C/c1cc(C)n(-c2ccc(Cl)cc2)c1C	?	5	15%	-100*	-1%	?
O=C(NCC1CCCO1)c1sc(=S)n2c1[nH]c(=O)c1ccc(C(=O)N3CCCCC3)cc12 (stereo not drawn)	0.45µM*	-30	2%	-22	-16%	?
Cc1cc(C(=O)OCC(=O)c2ccc(Cl)c([N+](=O)[O-])c2)c2cccc(C)c2n1	-18%	-3	?	18	2%	13µM*
CCOC(=O)CN1C(=O)c2ccccc2C1=O	-7%	7	-7%	?	4%	5%
CCCCc1c(O)n(-c2ccccc2)[nH]c1=O	-10%	-3	-5%	.	-7%[0.00818 µM]	0%
COc1cc(-c2nc(S(=O)(=O)c3ccc(C)cc3)c(N3CCOCC3)o2)cc(OC)c1OC	-12%	1	2%	?	0%	1.1µM*
Cc1cccc(C)c1NC(=O)C(c1ccccc1)N1CCN(C(=O)c2ccco2)CC1 (stereo not drawn)	-7%	-6	-3%	34	2%	25µM*
NC(=O)CSc1nnc(-c2ccc([N+](=O)[O-])cc2)o1	.	5	-1%	.	.	0%
CCCCCC(C)N (stereo not drawn)	-12%	3	2%	.	-3%	-10%
Cc1cc2oc(=O)cc(-c3ccccc3)c2c(C)c1-c1ccc(C#N)cc1	-21%	-11	2%[119 µM]	.	0%[0.00818 µM]	13µM*
SMILES	HPGD inh	GLA inh pH 4.5	aGal spleen mod	PNC assembly inh	ALOX12 inhib	ALDH1A1 block
CCn1c(-c2ccccc2)csc1=Nc1ccc(O)cc1	.	-4	-2%	.	.	?
O=C(Cc1cccs1)N1CCN(C(=O)C2CCCO2)CC1 (stereo not drawn)	-2%	4	-3%	-120*	-5%	?
CN(Cc1ccccc1)S(=O)(=O)c1ccc(NC(=S)NC(=O)C(C)(C)C)cc1	-15%	-7	-5%	-5	3%	13µM*
C/C(CC(=O)NCc1ccc(F)cc1)=N\NC(N)=S	.	-4	-3%	.	.	?
Nc1cc(=O)[nH]c(SCC(=O)Nc2ncc(C(F)(F)F)cc2Cl)n1	.	6	-6%	.	.	14%
Cn1c(CO)cnc1SCc1c(Cl)cccc1Cl	-3%	5	-6%	23	1%	-2%
Cc1c(CCO)c(=O)[nH]n1C(=O)c1ccc(F)cc1	-5%	-7	2%	-16	1%	5%
Cc1cc(C(C)(C)C)cc(S(=O)(=O)Nc2cccc(C(=O)O)c2)c1C	-13%	-4	-3%	?	4%	?
C#CCN1C(=O)C(O)(CC(=O)c2ccc3c(c2)OCCO3)c2ccccc21 (stereo not drawn)	-23%	-9	-2%	21	1%	1µM*
CCOC(=O)COc1ccc(/C=C/[N+](=O)[O-])c(OCC(=O)OCC)c1	?	-6	1%	26	-21%	?
CC1=C(C(=O)O)N2C(=O)C(NC(=O)C(N)c3ccc(O)cc3)C2SC1 (stereo not drawn)	-17%	10	-4%	.	-5%	-7%
Cc1cc(S(=O)(=O)NC2CCCCC2)ccc1OCC(=O)NCc1ccccn1	16µM*	-3	-1%	36	-1%	?
CCOC(=O)N1CCN(/[N+]([O-])=N/Oc2ccc([N+](=O)[O-])cc2[N+](=O)[O-])CC1C (stereo not drawn)	.	.	-12%	.	.	.
S=C(c1ccc(Cl)cc1)N1CCN(Cc2ccccc2)CC1	.	-1	1%	.	.	-18%
CCOC(=O)c1c(NC(=O)CCl)sc(CN(C)C)c1-c1ccccc1	.	-3	2%	.	.	7.1µM*
O=C(NCCc1ccccc1)C1CCN(S(=O)(=O)c2cccs2)CC1	-3%	-7	-3%	?	-6%	10µM*
C/C(=N\NC(=S)NCCc1ccccc1)c1ccc(C)cc1	-19%	6	-2%	246	14µM*	-4%
Cc1ccc(C2=NN(S(C)(=O)=O)C(c3cccs3)C2)cc1 (stereo not drawn)	-1%	6	-1%	73	-2%	-8%
CC(C)(C)c1ccc(S(=O)(=O)N2CCC(CO)(CC3CCCCO3)CC2)cc1 (stereo not drawn)	.	-6	0%	.	.	0.32µM*
CCOC(=O)CSc1cc(CSc2ccccc2)nc(-c2ccccc2)n1	-14%	4	4%	3	2%	-3%
CCOC(=O)CCN1C(=O)[C@H]2[C@H]3[C@H](O)[C@H](O)C/C(=N/OCc4ccccc4)[C@H]3CC[C@@H]2C1=O	.	.	-5%[17.5 µM]	.	.	9%[13.5 µM]
C=CCSC1=C(C#N)C(c2ccccc2Cl)CC(=O)N1 (stereo not drawn)	-14%	-6	-8%	18	-5%	25µM*
